Sampled rows, rich in hits. Any-hit rate of the full collection: about 1.6%.
KCNQ2 block: blocks the rat KCNQ2 potassium channel; B-score at 10 µM; O88943; 1.1% of 310,000 active; CHO-K1 KCNQ2, FluxOR thallium flux, 20 min; stronger effect = lower value;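 active = fluorescence ratio B-score at most minus 3 library SDs, with starting brightness B-score within 2 library SDs, cut at about -5.5 in these data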
KCNQ2 pot: enhances the rat KCNQ2 potassium channel; O88943; CHO-K1 KCNQ2, FluxOR thallium flux fluorescence; stronger effect = higher value; B-score at 10 µM; 0.54% of 310,000 active;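 active = fluorescence ratio B-score at least 3 SD of library B-scores, with initial fluorescence B-score within 3 of them, cut at about 5.3 in these data; same plate scores as AID 2156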;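 note: B-score of peak minus minimum over baseline fluorescence ratio after K+ and Tl+ stimulus; positive B-score means potentiation of KCNQ2 with more thallium influx and brighter signal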
Kir21 confirm: confirmation of mouse Kir2.1 potassium channel inhibitors; shares compounds with KCNQ2 pot; Kir2.1-expressing cells, FluxOR thallium flux fluorescence; stronger effect = lower value; Tl flux remaining, % of negative control (stronger effect = lower value), % at 10 µM; 41% of 2,300 active;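 active = Primary-screen hit whose thallium flux fell at least 3 control SD below untreated wells in both duplicates, with normal baseline fluorescence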
HEK293 ctr: parental HEK293 activity in Kir2.1 inhibitor counter-screen; shares compounds with KCNQ2 pot; parental HEK293 cells, FluxOR thallium flux fluorescence; 0% = unstimulated blank wells; FluxOR signal as % of negative control (100 = no effect), % at 10 µM; 19% of 2,300 active;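 active = dye signal at least 3 control SD above or below untreated wells in both duplicates, raw fluorescence within 3, either direction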;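 note: percent is based on the flux ratio of peak minus minimum fluorescence over baseline F0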
CHO-K1 ctr: counter-screen for KCNQ2 potentiators: effect in parental CHO-K1 cells. 43% of 1,200 active. AID 2282. activity increase over 3SD of controls, % at 10 µM. shares compounds with KCNQ2 pot. FluxOR thallium flux fluorescence; zero = vehicle mean+3SD, 100% = vehicle-minus-blank window;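 active = signal rise of at least 3 SD above the untreated control mean, in both duplicate wells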;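 note: counter screen of KCNQ2 potentiator hits so any rise reflects channel-independent effects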
KCNQ1 sel pot: human KCNQ1 counter-target activity of KCNQ2 potentiators | CHO KCNQ1 stable, FluxOR thallium flux fluorescence; beyond 3SD, as % of vehicle-control signal | AID 2283 | shares compounds with KCNQ2 pot | activation over 3SD threshold, % at 10 µM | 28% of 1,200 active;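 active = fluorescence ratio rise of at least 3 SD of vehicle wells above their mean, in both replicate wells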
Target sequence (P51787 whole entry, looked up): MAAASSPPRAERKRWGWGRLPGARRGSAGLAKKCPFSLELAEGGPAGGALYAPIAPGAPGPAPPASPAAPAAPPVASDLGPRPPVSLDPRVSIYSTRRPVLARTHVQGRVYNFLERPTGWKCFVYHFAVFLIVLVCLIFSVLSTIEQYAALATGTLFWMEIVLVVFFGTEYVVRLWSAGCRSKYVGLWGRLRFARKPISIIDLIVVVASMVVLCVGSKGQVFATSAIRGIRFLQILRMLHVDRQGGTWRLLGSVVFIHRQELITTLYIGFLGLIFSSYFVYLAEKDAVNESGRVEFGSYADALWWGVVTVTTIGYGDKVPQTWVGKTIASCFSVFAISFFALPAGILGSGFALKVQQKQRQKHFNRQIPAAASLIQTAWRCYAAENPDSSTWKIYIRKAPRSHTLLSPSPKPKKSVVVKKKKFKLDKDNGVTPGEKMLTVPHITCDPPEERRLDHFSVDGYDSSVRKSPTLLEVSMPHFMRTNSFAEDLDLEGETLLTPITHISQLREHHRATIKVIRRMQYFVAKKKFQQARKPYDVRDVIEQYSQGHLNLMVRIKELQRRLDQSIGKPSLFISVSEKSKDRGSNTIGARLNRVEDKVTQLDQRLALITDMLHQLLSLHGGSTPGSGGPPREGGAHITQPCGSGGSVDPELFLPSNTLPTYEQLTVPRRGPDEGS
KCNQ2 pot conf: confirmation of rat KCNQ2 potassium channel potentiators; shares compounds with KCNQ2 pot; CHO-KCNQ2 cells, FluxOR thallium flux fluorescence; potentiation, less the hit threshold, % at 10 µM; 68% of 1,200 active; AID 2287;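 active = fluorescence ratio rising 3 SD or more over the vehicle control mean in both replicates, plus primary screen hit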;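 note: peak minus minimum thallium fluorescence divided by baseline after K/Tl stimulus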
Kir2-1 sel: mouse Kir2.1 off-target activity of KCNQ2 potentiators | AID 2345 | HEK293 Kir2.1, FluxOR thallium flux fluorescence | activity over 3SD threshold, % at 10 µM | 2% of 1,200 active | shares compounds with KCNQ2 pot;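 active = fluorescence ratio rise of at least 3 SD above the vehicle-control mean, seen in both replicates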
KCNQ2 W236L MoA: rat KCNQ2 W236L mutant potentiation by KCNQ2 potentiators | shares compounds with KCNQ2 pot | CHO KCNQ2-W236L, automated patch clamp current | current increase over 3SD of negative controls (%), stronger effect = higher value, % at 25 µM | 10% of 940 active;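 active = current increase at least 3 SD of the untreated controls above them in both duplicate recordings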
Each line names hits and unclear results; the compound was inactive in the other large screens (follow-up assays come after a bar, where shown).

COc1cccc(NC(=O)Nc2cccs2)c1	none
CSc1nnc(-c2sccc2OCc2ccccc2)n1C	none (no result: KCNQ2 pot)
Cc1cccc(NC(=O)CSc2nc3ccccc3nc2N2CCCC2)c1C	none
Cn1c(=O)c(C(=O)NCc2ccccc2Cl)c(O)c2ccccc21	none (no result: KCNQ2 pot)
Cc1cc(C)n(C(=O)c2c([N+](=O)[O-])c(C)nn2C)n1	none
CCN1CCc2c(C#N)c(NCc3ccccc3)nc(N(CC)CC)c2C1	KCNQ2 pot 9.13 | Kir21 confirm inactive | HEK293 ctr inactive | CHO-K1 ctr inactive | KCNQ1 sel pot inactive | KCNQ2 pot conf 31.4 | Kir2-1 sel inactive | KCNQ2 W236L MoA inactive
C=C(C)C(=O)Nc1cccc(C2=NOC3(C2)C[C@H](C(N)=O)N(C(=O)/C=C/C)C3)c1 (stereo not given in full)	none
CC1=C(C(=O)O)N2C(=O)C(NC(=O)c3nn(C)cc3Cl)C2SC1 (stereo not given)	none (no result: KCNQ2 pot)
Cc1ccc(C(C)C)c(OCCCCN2CCNCC2)c1	none | Kir21 confirm 44% | HEK293 ctr inactive
Cc1ccc(O)c(C(=O)c2cnc3c(c2)CN(C)C(=O)N3)c1	none
COc1ccc(/C=N/Nc2nc(C)cc(-c3ccccc3)n2)c(OC)c1	none
Cc1csc(NC(=O)[C@@H]2CCCN2C(=O)c2cccs2)n1	none (no result: KCNQ2 pot)
COc1cccc(CN2CC(C(=O)NCc3cccc(N4CCCC4)c3)CCC2=O)c1 (stereo not given)	none
CCCc1cc(=O)oc2cc(C)cc(OC(C)C(=O)N[C@@H](Cc3c[nH]c4ccccc34)C(=O)O)c12 (stereo not given in full)	KCNQ2 pot 9.7 | Kir21 confirm inactive | HEK293 ctr inactive | CHO-K1 ctr 2.7 | KCNQ1 sel pot inactive | KCNQ2 pot conf inactive | Kir2-1 sel inactive
CCOC(=O)N/N=C(/c1ccccc1)C1CCCCC1	none
N#Cc1nc(Cc2cccc3ccccc23)oc1N1CCN(c2ccccc2)CC1	none (no result: KCNQ2 pot)
O=C(CN(CC1CCCO1)C(=O)CNS(=O)(=O)c1ccc(Cl)cc1)NC1CCCC1 (stereo not given)	none (no result: KCNQ2 pot)
CC(=O)Nc1ccc(NC(=O)c2ccc(COc3ccccc3Br)o2)cc1	none
O=C(Nc1ccccc1)Nc1ncc([N+](=O)[O-])s1	KCNQ2 pot 7.81 | Kir21 confirm inactive | HEK293 ctr inactive | CHO-K1 ctr inactive | KCNQ1 sel pot 90.2 | KCNQ2 pot conf 15.2 | Kir2-1 sel inactive | KCNQ2 W236L MoA inactive
Cc1cc(Sc2nc(N)ncc2[N+](=O)[O-])ncn1	none (no result: KCNQ2 pot)
CCn1c(SCc2ccccc2)nc2c1c(=O)[nH]c(=O)n2C	none
Cc1cccc(/C=C2/S/C(=N/N=C3\CC4CCC3(C)C4(C)C)NC2=O)c1 (stereo not given)	KCNQ2 pot 20.6 | Kir21 confirm inactive | HEK293 ctr inactive | CHO-K1 ctr inactive | KCNQ1 sel pot inactive | KCNQ2 pot conf inactive | Kir2-1 sel inactive | KCNQ2 W236L MoA inactive
Cc1c(Cc2ccccc2)c(=O)oc2c(CN(C)C)c(O)c(Cl)cc12	none
CC1CCc2c(sc3ncnc(SCC(=O)c4ccccc4)c23)C1 (stereo not given)	none
CCOC(=O)N1CCN(C(=O)c2cn(CC(C)C)c(=O)c3c2c2ccccc2n3C)CC1	none (no result: KCNQ2 pot)
COc1ccc(-n2nnnc2CNC(=O)c2ccc3c(c2)OCO3)cc1	none (no result: KCNQ2 pot)
O=S(=O)(c1ccccc1)[C@@]1(c2ccccc2)C[C@@H]2ON=C(c3cccc(-c4ccccc4)c3)[C@@H]2C1	none
CCOC(=O)CSC1=C(C#N)C(c2ccc(F)cc2)C(C(C)=O)=C(C)N1 (stereo not given)	KCNQ2 pot 8.1 | Kir21 confirm inactive | HEK293 ctr inactive | CHO-K1 ctr 14 | KCNQ1 sel pot inactive | KCNQ2 pot conf 4.6 | Kir2-1 sel inactive | KCNQ2 W236L MoA inactive
On1c(-c2ccccc2)nc2ccc(Cl)cc21	none (no result: KCNQ2 pot)
O=C(Oc1ccc(C(=S)N2CCOCC2)cc1Br)c1ccccc1F	none (no result: KCNQ2 pot)
COc1ccc(NC(=O)CCNS(=O)(=O)c2ccc(Cl)c([N+](=O)[O-])c2)cc1S(N)(=O)=O	none (no result: KCNQ2 pot)
COc1ccc(/C=C/C(=O)NCC(c2ccc(F)cc2)N2CCOCC2)cc1OC (stereo not given)	none (no result: KCNQ2 pot)
COc1ccc(NC(=O)CN2C(=O)NC(c3ccccc3)(c3ccccc3)C2=O)cc1OC	none (no result: KCNQ2 pot)
O=C1C(Cc2c[nH]c3ccccc23)NC(=S)N1Cc1ccccc1 (stereo not given)	none (no result: KCNQ2 pot) | Kir21 confirm 48% | HEK293 ctr inactive
Cc1ccc(NC(=O)COc2nsnc2N2CCOCC2)cc1Cl	none
O=C(Cc1ccccc1)Nc1ccccc1N1CCCC1	KCNQ2 pot 13.1 | CHO-K1 ctr inactive | KCNQ1 sel pot inactive | KCNQ2 pot conf 54.4 | Kir2-1 sel inactive | KCNQ2 W236L MoA inactive
CCCCCNc1nc(NCCCO)c(C#N)c2c1CN(C)CC2	none
CCCCCCCCNc1ncnc2ccccc12	none (no result: KCNQ2 pot) | Kir21 confirm inactive | HEK293 ctr 128%
O=C(NCC1CCCN1S(=O)(=O)c1cccs1)c1ccc([N+](=O)[O-])cc1 (stereo not given)	none
CCOC(=O)CSC1=C(C#N)C(c2ccc(Cl)cc2)CC(=O)N1 (stereo not given)	none | Kir21 confirm 47% | HEK293 ctr inactive
N/C(=N\OC(=O)CSc1ccccc1)c1ccncc1	none
CCCCN(CCCC)c1nc(OC)nc(-n2nnc(C(C)=O)c2C)n1	KCNQ2 pot 8 | Kir21 confirm inactive | HEK293 ctr inactive | CHO-K1 ctr inactive | KCNQ1 sel pot inactive | KCNQ2 pot conf inactive | Kir2-1 sel inactive | KCNQ2 W236L MoA inactive
CCOC(=O)c1c(-c2ccc(-c3ccccc3)cc2)csc1NC(=O)CCN1CCOCC1	none
COc1ccc(Cl)cc1NS(=O)(=O)c1ccc(OC)c(OC)c1	none (no result: KCNQ2 pot) | Kir21 confirm 51% | HEK293 ctr 140%
CCN(CC)C(=O)COc1coc(CN2CCN(c3ccccc3)CC2)cc1=O	none (no result: KCNQ2 pot)
Cc1ccc(CNCC(O)(c2ccccc2)c2ccccc2)cc1	none (no result: KCNQ2 pot) | Kir21 confirm 42% | HEK293 ctr inactive
COc1ccc(OCC(=O)NNC(=O)C(=O)Nc2cc(OC)ccc2OC)cc1	KCNQ2 pot 11 | Kir21 confirm inactive | HEK293 ctr 264% | CHO-K1 ctr 42 | KCNQ1 sel pot inactive | KCNQ2 pot conf 8.0 | Kir2-1 sel inactive | KCNQ2 W236L MoA inactive

Bioassay records deposited in PubChem BioAssay by Johns Hopkins Ion Channel Center.
